# Assay results as given in ChEMBL document CHEMBL2218924, “A broad activity screen in support of a chemogenomic map for kinase signalling research and drug discovery” (Biochem J, 2013).
# Legend:
# [1] = target: T1, Rhodopsin kinase GRK7 (Homo sapiens) (UniProt Q8WTQ7); conditions: at 10 µM
# T1 sequence (whole entry): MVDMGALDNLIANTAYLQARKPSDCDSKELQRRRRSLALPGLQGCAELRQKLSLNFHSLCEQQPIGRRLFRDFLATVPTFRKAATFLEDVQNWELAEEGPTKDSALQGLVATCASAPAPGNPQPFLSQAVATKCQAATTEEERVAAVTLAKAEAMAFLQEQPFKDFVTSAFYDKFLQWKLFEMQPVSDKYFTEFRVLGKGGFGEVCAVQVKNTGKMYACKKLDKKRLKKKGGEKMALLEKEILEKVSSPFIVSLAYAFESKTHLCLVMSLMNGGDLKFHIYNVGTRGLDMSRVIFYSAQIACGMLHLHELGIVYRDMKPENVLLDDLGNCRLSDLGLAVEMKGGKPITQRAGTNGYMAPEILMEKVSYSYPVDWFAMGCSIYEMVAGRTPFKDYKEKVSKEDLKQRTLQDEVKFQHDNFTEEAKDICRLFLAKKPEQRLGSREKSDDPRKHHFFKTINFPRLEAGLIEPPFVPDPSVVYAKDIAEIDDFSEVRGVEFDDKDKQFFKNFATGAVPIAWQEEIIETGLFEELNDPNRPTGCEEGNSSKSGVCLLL
# [2] = target: Glycogen synthase kinase-3 alpha (Homo sapiens) (UniProt P49840); conditions: at 1 µM
# Sequence of Glycogen synthase kinase-3 alpha (Homo sapiens) (P49840 2-483 limits assumed): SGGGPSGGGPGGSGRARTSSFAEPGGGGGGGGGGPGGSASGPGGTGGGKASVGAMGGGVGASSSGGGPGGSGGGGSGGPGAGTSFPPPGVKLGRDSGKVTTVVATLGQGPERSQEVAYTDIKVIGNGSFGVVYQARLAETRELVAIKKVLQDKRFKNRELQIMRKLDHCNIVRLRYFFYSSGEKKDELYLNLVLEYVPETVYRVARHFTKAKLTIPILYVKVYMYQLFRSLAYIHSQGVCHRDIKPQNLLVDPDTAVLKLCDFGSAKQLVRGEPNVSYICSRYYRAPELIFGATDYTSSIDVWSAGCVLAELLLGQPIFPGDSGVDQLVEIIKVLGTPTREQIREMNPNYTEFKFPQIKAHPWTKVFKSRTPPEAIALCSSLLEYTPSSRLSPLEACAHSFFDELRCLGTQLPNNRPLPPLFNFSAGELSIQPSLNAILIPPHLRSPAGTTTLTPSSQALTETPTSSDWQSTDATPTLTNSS
# [3] = target: Glycogen synthase kinase-3 alpha (Homo sapiens) (UniProt P49840); conditions: at 10 µM
# [4] = target: Glycogen synthase kinase-3 beta (Homo sapiens) (UniProt P49841); conditions: at 1 µM
# Sequence of Glycogen synthase kinase-3 beta (Homo sapiens) (P49841 whole entry, looked up): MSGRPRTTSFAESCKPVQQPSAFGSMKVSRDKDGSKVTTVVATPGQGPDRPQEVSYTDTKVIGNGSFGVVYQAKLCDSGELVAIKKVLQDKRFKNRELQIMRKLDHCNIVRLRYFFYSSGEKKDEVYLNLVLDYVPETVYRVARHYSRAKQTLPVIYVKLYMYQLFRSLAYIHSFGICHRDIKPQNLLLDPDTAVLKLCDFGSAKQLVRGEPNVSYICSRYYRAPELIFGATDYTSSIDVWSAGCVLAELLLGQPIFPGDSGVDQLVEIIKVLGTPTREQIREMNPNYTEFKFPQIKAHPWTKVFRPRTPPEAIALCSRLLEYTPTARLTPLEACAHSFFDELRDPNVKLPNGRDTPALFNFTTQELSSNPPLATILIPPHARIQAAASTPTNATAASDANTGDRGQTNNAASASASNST
# [5] = target: Glycogen synthase kinase-3 beta (Homo sapiens) (UniProt P49841); conditions: at 10 µM
# [6] = target: Homeodomain-interacting protein kinase 1 (Homo sapiens) (UniProt Q86Z02); conditions: at 1 µM
# Sequence of Homeodomain-interacting protein kinase 1 (Homo sapiens) (Q86Z02 whole entry, looked up): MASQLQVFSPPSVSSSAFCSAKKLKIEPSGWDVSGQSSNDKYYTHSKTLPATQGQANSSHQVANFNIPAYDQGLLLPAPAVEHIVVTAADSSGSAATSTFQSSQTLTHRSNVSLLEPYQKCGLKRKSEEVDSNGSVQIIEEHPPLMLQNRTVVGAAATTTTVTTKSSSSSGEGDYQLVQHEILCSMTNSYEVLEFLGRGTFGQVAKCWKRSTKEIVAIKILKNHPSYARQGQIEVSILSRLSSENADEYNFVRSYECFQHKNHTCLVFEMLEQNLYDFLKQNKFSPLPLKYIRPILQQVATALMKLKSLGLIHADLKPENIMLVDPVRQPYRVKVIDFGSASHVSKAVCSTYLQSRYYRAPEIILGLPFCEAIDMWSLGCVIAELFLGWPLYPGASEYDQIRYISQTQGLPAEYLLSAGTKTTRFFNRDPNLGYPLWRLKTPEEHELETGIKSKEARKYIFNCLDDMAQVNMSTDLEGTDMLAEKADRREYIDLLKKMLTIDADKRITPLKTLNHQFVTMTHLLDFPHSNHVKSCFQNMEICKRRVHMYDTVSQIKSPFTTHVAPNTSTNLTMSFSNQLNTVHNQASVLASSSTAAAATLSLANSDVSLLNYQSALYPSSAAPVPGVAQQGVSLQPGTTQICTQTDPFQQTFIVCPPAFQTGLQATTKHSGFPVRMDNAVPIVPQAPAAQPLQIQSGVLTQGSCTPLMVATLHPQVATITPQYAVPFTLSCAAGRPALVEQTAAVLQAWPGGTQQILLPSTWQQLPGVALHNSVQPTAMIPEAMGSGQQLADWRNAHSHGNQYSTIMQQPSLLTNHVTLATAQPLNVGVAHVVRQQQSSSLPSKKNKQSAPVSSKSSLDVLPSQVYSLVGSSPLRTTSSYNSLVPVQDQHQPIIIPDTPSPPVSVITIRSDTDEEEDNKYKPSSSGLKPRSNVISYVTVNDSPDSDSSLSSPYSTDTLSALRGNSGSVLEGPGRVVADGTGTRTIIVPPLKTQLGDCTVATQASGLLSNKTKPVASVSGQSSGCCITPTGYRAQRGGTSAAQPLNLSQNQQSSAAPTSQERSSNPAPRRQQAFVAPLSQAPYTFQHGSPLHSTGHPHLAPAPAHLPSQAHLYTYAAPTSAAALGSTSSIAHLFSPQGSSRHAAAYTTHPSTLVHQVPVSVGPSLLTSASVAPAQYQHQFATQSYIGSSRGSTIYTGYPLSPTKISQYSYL
# [7] = target: Homeodomain-interacting protein kinase 1 (Homo sapiens) (UniProt Q86Z02); conditions: at 10 µM
# [8] = target: Homeodomain-interacting protein kinase 2 (Homo sapiens) (UniProt Q9H2X6); conditions: at 1 µM
# Sequence of Homeodomain-interacting protein kinase 2 (Homo sapiens) (Q9H2X6 whole entry, looked up): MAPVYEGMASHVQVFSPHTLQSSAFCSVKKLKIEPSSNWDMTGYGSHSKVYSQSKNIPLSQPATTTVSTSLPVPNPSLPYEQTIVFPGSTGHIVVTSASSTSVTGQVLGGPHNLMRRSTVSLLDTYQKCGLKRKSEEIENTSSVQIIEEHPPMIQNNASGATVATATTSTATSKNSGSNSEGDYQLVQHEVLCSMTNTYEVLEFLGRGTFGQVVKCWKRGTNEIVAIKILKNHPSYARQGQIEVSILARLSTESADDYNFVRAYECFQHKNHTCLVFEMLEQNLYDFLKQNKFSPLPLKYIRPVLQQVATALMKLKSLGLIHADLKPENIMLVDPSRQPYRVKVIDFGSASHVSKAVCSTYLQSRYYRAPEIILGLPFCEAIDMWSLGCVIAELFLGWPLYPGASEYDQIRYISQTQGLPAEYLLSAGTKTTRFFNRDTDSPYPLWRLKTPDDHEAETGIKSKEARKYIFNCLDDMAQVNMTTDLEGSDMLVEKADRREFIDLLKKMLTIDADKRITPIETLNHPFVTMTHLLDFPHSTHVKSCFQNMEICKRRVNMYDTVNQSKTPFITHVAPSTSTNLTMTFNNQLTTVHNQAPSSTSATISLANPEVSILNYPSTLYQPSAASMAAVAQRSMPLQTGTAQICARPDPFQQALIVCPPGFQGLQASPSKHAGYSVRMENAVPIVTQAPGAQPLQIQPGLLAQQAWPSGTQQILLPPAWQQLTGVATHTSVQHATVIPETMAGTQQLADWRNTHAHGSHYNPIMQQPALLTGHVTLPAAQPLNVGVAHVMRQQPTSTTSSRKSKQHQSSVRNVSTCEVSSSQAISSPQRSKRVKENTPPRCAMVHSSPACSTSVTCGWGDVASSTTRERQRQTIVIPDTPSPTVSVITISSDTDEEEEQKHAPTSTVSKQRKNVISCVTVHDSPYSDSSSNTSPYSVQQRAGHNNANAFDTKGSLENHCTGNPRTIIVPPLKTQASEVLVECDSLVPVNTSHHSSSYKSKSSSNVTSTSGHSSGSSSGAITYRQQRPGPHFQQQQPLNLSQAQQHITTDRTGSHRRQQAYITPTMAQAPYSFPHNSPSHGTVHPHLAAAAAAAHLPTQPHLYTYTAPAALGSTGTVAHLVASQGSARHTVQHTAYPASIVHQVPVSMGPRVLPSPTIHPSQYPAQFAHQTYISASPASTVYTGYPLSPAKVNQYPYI
# [9] = target: Homeodomain-interacting protein kinase 2 (Homo sapiens) (UniProt Q9H2X6); conditions: at 10 µM
# [10] = target: Homeodomain-interacting protein kinase 3 (Homo sapiens) (UniProt Q9H422); conditions: at 1 µM
# Sequence of Homeodomain-interacting protein kinase 3 (Homo sapiens) (Q9H422 whole entry, looked up): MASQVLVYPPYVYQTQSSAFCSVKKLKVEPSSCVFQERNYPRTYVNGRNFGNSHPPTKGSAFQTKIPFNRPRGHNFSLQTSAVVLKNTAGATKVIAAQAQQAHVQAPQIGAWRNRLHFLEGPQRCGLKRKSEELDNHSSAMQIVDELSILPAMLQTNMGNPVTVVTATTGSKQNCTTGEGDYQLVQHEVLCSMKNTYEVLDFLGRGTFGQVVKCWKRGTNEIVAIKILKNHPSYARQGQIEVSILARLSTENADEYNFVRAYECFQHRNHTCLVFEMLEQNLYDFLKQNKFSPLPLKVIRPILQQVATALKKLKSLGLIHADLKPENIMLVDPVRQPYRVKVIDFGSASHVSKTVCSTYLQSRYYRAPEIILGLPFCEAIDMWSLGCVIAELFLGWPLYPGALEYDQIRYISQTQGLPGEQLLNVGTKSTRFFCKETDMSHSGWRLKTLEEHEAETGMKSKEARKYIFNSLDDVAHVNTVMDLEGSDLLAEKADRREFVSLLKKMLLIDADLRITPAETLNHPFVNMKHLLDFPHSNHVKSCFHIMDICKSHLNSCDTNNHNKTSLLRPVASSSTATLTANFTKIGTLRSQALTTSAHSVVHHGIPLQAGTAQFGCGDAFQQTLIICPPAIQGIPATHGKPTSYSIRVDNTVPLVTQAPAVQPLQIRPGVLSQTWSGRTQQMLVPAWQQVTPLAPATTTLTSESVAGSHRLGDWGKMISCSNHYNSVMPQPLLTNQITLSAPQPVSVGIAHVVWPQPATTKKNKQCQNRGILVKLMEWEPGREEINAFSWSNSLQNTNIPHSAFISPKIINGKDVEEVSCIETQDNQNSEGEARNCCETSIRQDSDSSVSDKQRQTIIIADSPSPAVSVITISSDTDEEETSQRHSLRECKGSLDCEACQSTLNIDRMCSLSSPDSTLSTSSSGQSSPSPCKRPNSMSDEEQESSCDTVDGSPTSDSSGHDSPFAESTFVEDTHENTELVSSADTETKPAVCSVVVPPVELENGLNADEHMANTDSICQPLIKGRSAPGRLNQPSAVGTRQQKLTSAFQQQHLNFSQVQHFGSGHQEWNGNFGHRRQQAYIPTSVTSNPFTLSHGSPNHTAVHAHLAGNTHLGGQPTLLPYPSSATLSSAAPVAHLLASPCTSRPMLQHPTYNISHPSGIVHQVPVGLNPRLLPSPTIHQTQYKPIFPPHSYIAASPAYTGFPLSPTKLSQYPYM
Structure (SMILES),residual activity [1],residual activity [2],residual activity [3],residual activity [4],residual activity [5],residual activity [6],residual activity [7],residual activity [8],residual activity [9],residual activity [10]
O=C(c1ccccc1)c1ccc(N2CCOCC2)cc1O,95%,91%,121%,96%,87%,98%,97%,97%,94%,87%
CN(C)S(=O)(=O)c1ccc2c(c1)/C(=C/c1cc3c([nH]1)CCCC3)C(=O)N2,78%,97%,94%,112%,94%,,,97%,90%,99%
Nc1ncnc2c1cnn2-c1ccccc1,94%,,140%,84%,,,,101%,95%,99%
O=C(NC(NC(=S)Nc1ccc(F)c([N+](=O)[O-])c1)C(Cl)(Cl)Cl)C(c1ccccc1)c1ccccc1 (configuration not stated),98%,,89%,,,99%,93%,104%,77%,96%
O=S(=O)(NCCNC/C=C/c1ccc(Br)cc1)c1cccc2cnccc12,58%,,,,,,,,,
O=c1cc(N2CCOCC2)oc2c(-c3ccccc3)cccc12,81%,,,,,,,,,
COc1cc2nccc(Oc3ccc(NC(=S)NC(=O)c4ccccc4C)cc3)c2cc1OC,84%,120%,147%,86%,99%,93%,,100%,91%,88%
O=C(Nc1nc2ccccc2n1CCN1CCOCC1)c1cccc([N+](=O)[O-])c1,79%,113%,116%,,,,,,,
COc1cc2c(cc1OC)-c1n[nH]c(Nc3cccc(F)c3)c1C2,80%,115%,108%,,75%,,,,,
O=C(CCCc1ccc(-c2ccccc2F)cc1)Nc1ccc(O)cc1,86%,,84%,102%,79%,108%,104%,111%,105%,103%
O=C1NC(=O)c2c1c1c3ccccc3[nH]c1n1cncc21,76%,7%,4%,26%,29%,77%,58%,30%,13%,61%
CC(C)(C)n1nc(Cc2cccc3ccccc23)c2c(N)ncnc21,56%,116%,130%,103%,65%,95%,107%,101%,110%,93%
Cc1cc(C)c(/C=C2\C(=O)Nc3ccccc32)[nH]1,60%,106%,124%,,,,,80%,39%,
CCCCc1c(-c2ccc(OC)cc2)[nH]c2nccnc12,92%,46%,41%,52%,71%,,,,90%,106%
Nc1nc(Nc2ccc(S(N)(=O)=O)cc2)nn1C(=O)c1c(F)cccc1F,6%,11%,4%,23%,3%,75%,18%,48%,6%,
O=C(O)/C=C/c1cc(Br)c(Br)c(Br)c1Br,95%,93%,51%,125%,106%,93%,53%,83%,27%,94%
O=c1cc(N2CCOCC2)oc2c1ccc1ccccc12,87%,,80%,101%,73%,90%,50%,70%,22%,71%
CC(C)[C@H](CO)Nc1nc(Nc2cc(N)cc(Cl)c2)c2ncn(C(C)C)c2n1,10%,80%,28%,,,,60%,86%,32%,
O=C(c1cc2cc(O)ccc2[nH]1)c1cc2cc(O)ccc2[nH]1,54%,,26%,59%,20%,,,83%,28%,76%
CCCCc1c(-c2ccc(O)cc2)[nH]c2nccnc12,87%,62%,20%,79%,73%,,,,62%,
CN([C@@H](Cc1ccc(OS(=O)(=O)c2cccc3cnccc23)cc1)C(=O)N1CCN(c2ccccc2)CC1)S(=O)(=O)c1cccc2cnccc12,85%,,,,,,,,,
Oc1cccc(-c2nc(N3CCOCC3)c3oc4ncccc4c3n2)c1,94%,,127%,,,,,84%,89%,93%
O=C1NC(=O)C(c2c[nH]c3ccccc23)=C1c1c[nH]c2ccccc12,20%,19%,4%,31%,6%,,,76%,15%,
CCCC(=O)Oc1ccc2[nH]c(C(=O)c3cc4ccccc4[nH]3)cc2c1,82%,,125%,99%,95%,98%,103%,102%,100%,93%
O=C1Nc2ccccc2/C1=C\c1c(Cl)[nH]c2ccccc12,87%,,,141%,80%,,,,,
O=C1Nc2ccc(Cl)cc2/C1=C/c1cc(Cl)c(O)c(Cl)c1,79%,75%,30%,84%,44%,93%,88%,76%,22%,79%
